A short description of experiment [1]: qHTS assay to identify small molecule antagonists of the glucocorticoid receptor (GR) signaling pathway - cell viability counter screen (AID 720693; also: nearly all actives have a fitted effect of over 55% in size). (In general: In qHTS, concentration-response curves come from the screen itself.)
A short description of experiment [2]: qHTS assay for identifying genotoxic compounds that show differential cytotoxicity against isogenic chicken DT40 cell lines with known DNA damage response pathways - wild type cell line (AID 743012). Also: nearly all actives have a fitted effect of over 60% in size. Also: potency is read from the fitted curve at half-maximal effect. Summed up: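 First, wild type DT40 cells were plated at 300 per well and equilibrated about 0.5 h at 37 C/5% CO2. Next, compounds in DMSO were added and exposure lasted 40 h. Finally, CellTiter-Glo was added for 30 min at room temperature and luminescence recorded.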

Experiment [3] is described as follows: qHTS assay for identifying genotoxic compounds that show differential cytotoxicity against isogenic chicken DT40 cell lines with known DNA damage response pathways - Rev3 mutant cell line (AID 743014). Also: nearly all actives have a fitted effect of over 55% in size. Also: potency is read from the fitted curve at half-maximal effect.
Experiment [4] can be described thus: qHTS assay for identifying genotoxic compounds that show differential cytotoxicity against isogenic chicken DT40 cell lines with known DNA damage response pathways - Rad54/Ku70 mutant cell line (AID 743015). Also: nearly all actives have a fitted effect of over 60% in size. Also: potency is read from the fitted curve at half-maximal effect.
Experiment [5] in a line: qHTS assay to identify small molecule antagonists of the androgen receptor (AR) signaling pathway - cell viability counter screen (AID 743033; also: nearly all actives have a fitted effect of over 45% in size).
A short description of experiment [6]: qHTS assay to identify small molecule antagonists of the androgen receptor (AR) signaling pathway using the MDA cell line - cell viability counter screen (AID 743041; also: nearly all actives have a fitted effect of over 45% in size). In a few lines: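 Viability counter screen run alongside the AR antagonist reporter: cells seeded 5 h before compound, R1881 added, 16 h incubation at 37C without CO2, fluorescent CellTiter-Fluor signal quantified.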

The target in experiment [7] is Androgen receptor (Homo sapiens) (UniProt P10275). Nature of the experiment: qHTS assay to identify small molecule agonists of the androgen receptor (AR) signaling pathway using the MDA cell line (AID 743040; also: nearly all actives have a fitted effect of over 20% in size). In a few lines: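 Luminescence from ONE-Glo, read after 30 min at room temperature, reflects MMTV-driven luciferase in MDA-kb2 cells (AR- and GR-responsive). Treatment lasted 16 h at 37C, 0% CO2.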

For experiment [8] the target is unchanged. The experiment can be described thus: qHTS assay to identify small molecule agonists of the androgen receptor (AR) signaling pathway (AID 743036; active = well fitted activation curve with a large enough effect in the signal ratio in the repeat runs, with a control signal flat, not every such curve was filed as active; the % refers to the signal ratio). In a few lines: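 Cell-based FRET reporter assay: HEK293 line with a UAS-beta-lactamase construct, compounds added in DMSO, 16 h exposure at 37C, then 2 h substrate step at room temperature and fluorescence intensity read.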

For experiment [9] the target is unchanged. The experiment can be described thus: qHTS assay to identify small molecule antagonists of the androgen receptor (AR) signaling pathway using the MDA cell line (AID 743042; also: nearly all actives have a fitted effect of over 55% in size). Summed up: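 MDA-kb2 cells (human breast carcinoma, stably carrying an MMTV-luciferase reporter responsive to AR and GR) were plated at 3,000 cells/well and preincubated 5 hr at 37C, then given compound plus R1881 agonist for 16 h. ONE-Glo luminescence was read.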

Structures are written as SMILES. Values joined by “and” are separate entries in the source; they are usually repeats but may differ in a detail not shown here. Equal entries are not always repeated. Inconclusive results are not listed. Active and inactive are the calls of the source. Unless noted, calls follow the shape of the dose curve; as a rule, active = well fitted curve in the direction sought with a large enough effect in the repeat runs; inconclusive = weak or mixed curves; inactive = no such curve, though single readings can be large; an effect the other way counts as inactive or inconclusive.

Sequence of Androgen receptor (Homo sapiens) (P10275 whole entry, looked up): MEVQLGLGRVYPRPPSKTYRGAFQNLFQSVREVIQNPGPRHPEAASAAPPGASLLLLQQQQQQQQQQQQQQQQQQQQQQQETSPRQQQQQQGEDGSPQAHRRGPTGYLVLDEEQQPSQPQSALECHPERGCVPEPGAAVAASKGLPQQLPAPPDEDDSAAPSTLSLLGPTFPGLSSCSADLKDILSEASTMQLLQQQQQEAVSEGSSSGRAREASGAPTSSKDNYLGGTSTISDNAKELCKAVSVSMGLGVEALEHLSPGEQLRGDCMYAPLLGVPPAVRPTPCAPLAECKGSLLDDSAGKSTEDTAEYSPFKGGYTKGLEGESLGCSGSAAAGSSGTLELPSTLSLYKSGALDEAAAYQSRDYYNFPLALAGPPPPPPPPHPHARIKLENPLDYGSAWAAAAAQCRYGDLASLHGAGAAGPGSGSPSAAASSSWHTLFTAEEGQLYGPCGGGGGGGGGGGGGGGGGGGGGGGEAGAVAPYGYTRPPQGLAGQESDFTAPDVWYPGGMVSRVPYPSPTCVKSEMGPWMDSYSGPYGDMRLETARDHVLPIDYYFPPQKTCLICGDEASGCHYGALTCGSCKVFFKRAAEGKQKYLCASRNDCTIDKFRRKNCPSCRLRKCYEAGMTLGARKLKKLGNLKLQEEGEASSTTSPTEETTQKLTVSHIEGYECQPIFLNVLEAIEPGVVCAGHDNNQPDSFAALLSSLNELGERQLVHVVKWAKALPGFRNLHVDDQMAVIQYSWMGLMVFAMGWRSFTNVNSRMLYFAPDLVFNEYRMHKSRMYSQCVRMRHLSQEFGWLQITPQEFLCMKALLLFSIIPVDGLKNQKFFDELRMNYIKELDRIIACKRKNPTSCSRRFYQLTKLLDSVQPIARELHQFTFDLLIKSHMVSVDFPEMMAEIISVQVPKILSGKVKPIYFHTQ

For the molecule `CC(C)=CCC[C@H](C)CCO`, the Potency result in experiment [1], in experiment [5] and in [6] was “inactive” in each case. The Potency was 54.5 µM (active) in [2], 48.6 µM (active) in [3] and 19.3 µM (active) in experiment [4].
Turning to `CCCC1CCCC(=O)O1` (centres undefined), the Potency result in [1], in experiment [2], in experiment [3], in [4], in experiment [5] and in experiment [6] was “inactive” in each case.
For the molecule `CCCCCC1CCC(=O)O1` (centres undefined), the Potency entry in experiment [1], in experiment [2], in experiment [3], in [4], in [5] and in experiment [6] was “inactive” in each case.
For `COc1ccc(CN(CCN(C)C)c2ncccn2)cc1`, the Potency result in [1], in [2], in experiment [3], in experiment [4], in experiment [5] and in experiment [6] was “inactive” in each case.
Regarding `O=C1C=CCCC1`, the Potency result in experiment [1], in [2], in experiment [3], in experiment [4], in experiment [5] and in experiment [6] was “inactive” throughout.
Turning to `Cc1cccc(C)c1NC(=O)CN1CCCC1`, the Potency entry in experiment [1], in experiment [2], in [3], in experiment [4], in experiment [5] and in experiment [6] was “inactive” throughout.
With `O=[N+]([O-])c1cccc(I)c1`, the Potency entry in [1], in [2], in experiment [3], in [4], in experiment [5] and in [6] was “inactive” throughout.
`CC(=O)Nc1cccc(N)c1`: the Potency entry in [1], in experiment [2], in experiment [3], in experiment [4], in experiment [5] and in experiment [6] was “inactive” each time.
Turning to `CC(=O)Nc1ccccc1O`, the Potency result in experiment [1], in experiment [2], in experiment [3], in [4], in experiment [5] and in experiment [6] was “inactive” in each case.
For the molecule `CC(C)(C)N`, the Potency entry in [1], in [2], in experiment [3], in experiment [4], in experiment [5] and in experiment [6] was “inactive” in each case.
Regarding `O=[N+]([O-])c1ccccc1CCO`, the Potency entry in [1], in experiment [2], in [3], in experiment [4], in [5] and in [6] was “inactive” in each case.
With `Cc1c(-c2cccnc2)c2ccccc2n1CCCCC(=O)O`, the Potency entry in experiment [1], in [2], in experiment [4], in experiment [5] and in experiment [6] was “inactive” throughout. Moreover, the Potency in experiment [3] is 30.6 µM (active).
For `CC(=O)CC/C=C(\C)CC/C=C(\C)CC/C=C(\C)CCC=C(C)C`, the Potency result in [1], in [2], in experiment [3], in experiment [4], in experiment [5] and in experiment [6] was “inactive” each time.
For the molecule `Nc1nc(Cl)nc2c1ncn2[C@H]1C[C@H](O)[C@@H](CO)O1`, the Potency result in experiment [1], in [5] and in experiment [6] was “inactive” throughout. Moreover, the Potency was 13.3 nM (active) and 1.9 nM (active) in experiment [2]; 16.8 nM (active) and 1.7 nM (active) in [3]; 21.1 nM (active) and 2.7 nM (active) in experiment [4].
With `SCCOCCOCCS`, the Potency entry in experiment [1], in experiment [2], in [3], in [4], in experiment [5] and in experiment [6] was “inactive” in each case.
Take `CCOC(C)OCC`: the Potency entry in experiment [1], in [2], in [3], in [4], in [5] and in [6] was “inactive” in each case.
`Cc1c(Nc2ncccc2C(=O)O)cccc1C(F)(F)F`: the Potency result in experiment [1], in experiment [3], in [5] and in [6] was “inactive” each time. In addition, the values for the Potency in experiment [2] and in experiment [4] were 12.7 µM (active) and 11.4 µM (active), respectively.
For the molecule `CCCCCCCCCC(C)C=O` (centres undefined), the Potency result in experiment [1], in [2], in experiment [3], in experiment [4], in experiment [5] and in experiment [6] was “inactive” in each case.
Consider `C/C=C1\[C@H]2C=C(C)C[C@]1(N)c1ccc(=O)[nH]c1C2`, for which the Potency entry in experiment [1], in experiment [2], in experiment [3], in experiment [4], in experiment [5] and in [6] was “inactive” throughout.
`Clc1cccc(C(c2ccc3nc[nH]c3c2)n2ccnc2)c1` (centres undefined): the Potency entry in experiment [1] and in experiment [6] was “inactive” each time. For the same molecule, the Potency in experiment [2] is 21.1 µM (active); in experiment [3], 26.6 µM (active); in experiment [4], 26.6 µM (active). In addition, the outcome in experiment [7] was inactive.
For the molecule `CC(COc1ccccc1)NC(C)C(O)c1ccc(O)cc1` (centres undefined), the Potency entry in experiment [1], in experiment [2], in experiment [3], in experiment [4], in [5] and in [6] was “inactive” each time.
Turning to `COc1ccc(/C=C/S(=O)(=O)NC(=O)c2ccc(C)cc2Cl)cc1`, the Potency entry in [1], in [2], in [3], in experiment [4], in experiment [5] and in experiment [6] was “inactive” each time.
Consider `CCCCCCCCCCCCCCCCC(=O)O`, for which the Potency result in experiment [1], in experiment [2], in experiment [3], in experiment [4], in experiment [6] and in experiment [9] was “inactive” throughout. The outcome in experiment [8] and in [7] was inactive.
As to `CCC(C)CCCC(C)(C)O` (centres undefined), the Potency entry in experiment [1], in [2], in experiment [3], in [4], in experiment [5] and in experiment [6] was “inactive” each time.
As for `O=C(O)CCc1nc2ccccc2[nH]1`, the Potency result in [1], in [2], in experiment [3], in experiment [4], in [5] and in [6] was “inactive” each time.
For `C1CCN(CN2CCCCC2)CC1`, the Potency entry in experiment [1], in [2], in [3], in experiment [4], in [5] and in experiment [6] was “inactive” throughout.
For `O=C(O)c1ccc2cc(O)ccc2c1`, the Potency result in experiment [1], in experiment [2], in experiment [3], in experiment [4], in [5] and in experiment [6] was “inactive” each time.
Take `O=C(O)CNc1ccccc1`: the Potency entry in experiment [1], in [2], in experiment [3], in [4], in experiment [5] and in [6] was “inactive” in each case.
For `COc1ccc(/C=C/c2cc(OC)cc(=O)o2)cc1`, the Potency entry in [1], in [2], in [3], in [4], in experiment [5] and in experiment [6] was “inactive” each time.
Take `CC(=O)Nc1ccn(C2COC(COC(=O)c3ccccc3)O2)c(=O)n1` (centres undefined): the Potency result in [1], in experiment [5] and in experiment [6] was “inactive” in each case. Moreover, the Potency in experiment [2] was 9.44 µM (active); in experiment [3], 13.3 µM (active); in experiment [4], 11.9 µM (active).
As to `Cc1cc(C)n(CO)n1`, the Potency entry in experiment [1], in experiment [2], in [3], in [4], in experiment [5] and in experiment [6] was “inactive” each time.
For the molecule `CCCCCCCCCCCCCCCCN`, the Potency entry in [1], in [2], in experiment [3], in experiment [4], in [5] and in experiment [6] was “inactive” throughout.

Source of the values: PubChem BioAssay (Tox21).
